Structures are written as SMILES. Active and inactive are the calls of the source.

Our source for the composite z-score, composite Z-score and z-score values is PubChem BioAssay.

Assay [1] concerns the target Albumin (Bos taurus) (UniProt P02769). Put plainly: bovine serum albumin binders on microarray, profiling panel, artefact control for SMM control protein annotation, biochemical, small-molecule microarray, Alexa647 label, 635/667 nm fluorescence (AID 1118).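 Also: score merges 667 nm emission intensity and signal-to-noise per printed compound spot.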 As to conditions: BSA-A647 binding, fluorescence 635 nm, higher = more signal.
Assay [2] in a line: small-molecule microarray binders of probe aXIP, primary screen, biochemical, NeuroSMM set, 635/667 nm fluorescence (AID 1119).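 Also: probe is the protein aXip251-270 applied at 1 µg/mL to compound-printed slides; binding of probe to printed compounds measured as 667 nm fluorescence plus signal to noise.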 Particulars: higher = more signal, called active from +8 up or from −8 down.
Assay [3] is described as follows: small-molecule binders of probe aNOTCH3, primary screen, biochemical, small-molecule microarray, 635/667 nm fluorescence (AID 1120).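 Also: probe is a biotin-tagged antibody raised against NOTCH3 rather than NOTCH3 protein; score merges spot fluorescence near 667 nm with spot signal to noise.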 As to conditions: higher = more signal.
The nature of assay [4]: small-molecule binders of probe aNOTCH2, primary screen, biochemical, small-molecule microarray, 635/667 nm fluorescence (AID 1121).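 Also: score merges feature fluorescence read at 667 nm with its signal to noise.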 As to conditions: higher = more signal.
Assay [5] has as its target Carbonic anhydrase 2 (Homo sapiens) (UniProt P00918). Put plainly: CAII small-molecule binders, profiling panel, biochemical, small-molecule microarray, Alexa647-labelled CAII (AID 1122). Particulars: CAII-A647 binding fluorescence, higher = more signal.
The nature of assay [6]: COS7 lysate on small-molecule microarray, probe aHis, 635 nm (AID 1123).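 Also: z-score combines 667nm fluorescence intensity with signal-to-noise per printed compound spot.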 As to conditions: COS7 cell lysate, fluorescence, higher = more signal.
The nature of assay [7]: compound binding in COS7 lysate, probe aLAP1, primary screen, cell lysate, small-molecule microarray (AID 1124).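 Also: lysate comes from COS7 cells expressing LAP1 and is applied at 0.3 µg/mL; score merges spot fluorescence near 667 nm with signal-to-noise over triplicate slides.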 Particulars: probe aLAP1, fluorescence, higher = more signal.
In assay [8] the test system is Sam68 (KHDRBS1). Put plainly: Sam68 small-molecule binders, primary screen, biochemical, small-molecule microarray, 635 nm fluorescence (AID 1125).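 Also: score merges 667 nm channel intensity with signal to noise over triplicate slides.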 As to conditions: small-molecule microarray binding, higher = more signal.
Assay [9] concerns Chordin-like protein 2 (CHRDL2). Put plainly: CHRDL2 small-molecule binders, primary screen, biochemical, small-molecule microarray, 635 nm fluorescence (AID 1126).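 Also: printed compound slides probed with Chrdl2 protein at 4 µg/mL for 1 h at 4 C; score merges 667 nm emission intensity with signal to noise over three replicate slides.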 Particulars: small-molecule microarray binding, fluorescence 635 nm; higher = more signal.
Assay [10] addresses Concanavalin-A (Canavalia ensiformis) (UniProt P02866). Put plainly: ConA small-molecule binders, primary screen, artefact control for SMM control protein annotation, biochemical, small-molecule microarray, Alexa647 label, 635 nm (AID 1127).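 Also: z combines 667 nm emission intensity with signal-to-noise across three replicate slides.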 As to conditions: ConA-A647 binding fluorescence, higher = more signal.
Assay [11] is described as follows: anti-His antibody binders, primary screen, artefact control for SMM control protein annotation, biochemical, small-molecule microarray, 635 nm fluorescence (AID 1128).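 Also: score merges feature fluorescence with signal-to-noise for each printed compound spot.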 Particulars: anti-His Alexa647 antibody binding, higher = more signal.
Assay [12] deals with Human papillomavirus type 1a E7 protein (residues 1-88). Put plainly: HPV1a E7 small-molecule binders, primary screen, biochemical, small-molecule microarray, residues 1-88, 635 nm (AID 1129). Particulars: small-molecule microarray binding, fluorescence 635 nm; higher = more signal.
Assay [13] has as its target Focal adhesion kinase 1 (Homo sapiens) (UniProt Q05397). Put plainly: small-molecule microarray binders of FAK, primary screen, biochemical, 635/667 nm fluorescence, BSA, DTT (AID 1130).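 Also: composite of spot emission at 667 nm and signal to noise over triplicate slides.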 Particulars: PTK2 binding, 635 nm fluorescence, higher = more signal.
Assay [14] concerns Fibrinogen (Alexa647-labelled). Put plainly: fibrinogen binders on compound microarrays, profiling panel, artefact control for SMM control-protein annotation, biochemical, small-molecule microarray, 635/667 nm fluorescence (AID 1131).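 Also: z-score merges 667 nm fluorescence with per-spot signal-to-noise over triplicate slides.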 Particulars: fibrinogen-A647 binding fluorescence, higher = more signal.
In assay [15] the target is Follistatin (Homo sapiens) (UniProt P19883). Put plainly: follistatin binders on small-molecule microarrays, primary screen, biochemical, small-molecule microarray, 635/667 nm fluorescence (AID 1132). As to conditions: FST binding, 635 nm fluorescence, higher = more signal.
Assay [16] addresses Fibroblast growth factor 2 (Homo sapiens) (UniProt P09038). Put plainly: FGF2 binders on small-molecule microarrays, primary screen, biochemical, small-molecule microarray, 635/667 nm fluorescence (AID 1133). Particulars: small-molecule microarray binding, FGF2, fluorescence 635/667; higher = more signal.
Assay [17] in a line: mitochondrial membrane potential change in A549 cells, profiling panel, cell-based, JC-1 fluorescence, basal, 24 h, 100 nL (AID 1138).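 Also: A549 lung adenocarcinoma cells under basal conditions with no added stimulus; test concentration not given here.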 As to conditions: higher = more signal.
Assay [18] relates to Lefty1. Put plainly: Lefty1 binders on small-molecule microarrays, primary screen, biochemical, small-molecule microarray, 635/667 nm fluorescence (AID 1139). As to conditions: small-molecule microarray binding, fluorescence 635/667; higher = more signal.
For assay [19], the system named is wheat germ agglutinin (Triticum aestivum), Alexa647-labelled. Put plainly: wheat germ agglutinin binders on compound microarrays, profiling panel, artefact control for SMM control-protein annotation, biochemical, small-molecule microarray, 635/667 nm fluorescence (AID 1140).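 Also: score merges 667 nm feature emission with signal to noise over triplicate slides.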 As to conditions: WGA-A647 binding, 635 nm fluorescence, higher = more signal.
Assay [20] has as its target Luciferin 4-monooxygenase (Photinus pyralis) (UniProt P08659). Put plainly: firefly luciferase enzyme inhibitors, primary screen, biochemical, luminescence, purified enzyme, 2006 set (AID 1141).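 Also: cell-free assay with purified firefly luciferase at 100 ng per well in PBS; test concentration not given here.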 As to conditions: SteadyGlo luminescence, 30 min, higher = more signal, called active from +8 up or from −8 down.

Luciferin 4-monooxygenase (Photinus pyralis), sequence (P08659 whole entry, looked up): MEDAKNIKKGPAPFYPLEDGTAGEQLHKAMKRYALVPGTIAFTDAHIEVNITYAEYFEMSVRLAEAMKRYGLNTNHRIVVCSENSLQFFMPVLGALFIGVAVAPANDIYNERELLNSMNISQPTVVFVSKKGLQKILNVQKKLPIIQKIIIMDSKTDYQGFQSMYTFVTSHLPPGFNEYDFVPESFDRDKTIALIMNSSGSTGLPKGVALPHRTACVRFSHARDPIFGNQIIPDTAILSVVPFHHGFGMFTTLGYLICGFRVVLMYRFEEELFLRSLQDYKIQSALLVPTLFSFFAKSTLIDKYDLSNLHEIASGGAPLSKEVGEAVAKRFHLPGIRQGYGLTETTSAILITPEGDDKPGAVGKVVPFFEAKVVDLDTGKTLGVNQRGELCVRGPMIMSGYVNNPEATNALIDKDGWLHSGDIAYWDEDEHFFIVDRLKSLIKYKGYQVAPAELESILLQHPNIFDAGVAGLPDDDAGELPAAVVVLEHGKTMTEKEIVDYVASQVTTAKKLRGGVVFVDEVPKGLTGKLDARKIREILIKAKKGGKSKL
Albumin (Bos taurus), sequence (P02769 whole entry, looked up): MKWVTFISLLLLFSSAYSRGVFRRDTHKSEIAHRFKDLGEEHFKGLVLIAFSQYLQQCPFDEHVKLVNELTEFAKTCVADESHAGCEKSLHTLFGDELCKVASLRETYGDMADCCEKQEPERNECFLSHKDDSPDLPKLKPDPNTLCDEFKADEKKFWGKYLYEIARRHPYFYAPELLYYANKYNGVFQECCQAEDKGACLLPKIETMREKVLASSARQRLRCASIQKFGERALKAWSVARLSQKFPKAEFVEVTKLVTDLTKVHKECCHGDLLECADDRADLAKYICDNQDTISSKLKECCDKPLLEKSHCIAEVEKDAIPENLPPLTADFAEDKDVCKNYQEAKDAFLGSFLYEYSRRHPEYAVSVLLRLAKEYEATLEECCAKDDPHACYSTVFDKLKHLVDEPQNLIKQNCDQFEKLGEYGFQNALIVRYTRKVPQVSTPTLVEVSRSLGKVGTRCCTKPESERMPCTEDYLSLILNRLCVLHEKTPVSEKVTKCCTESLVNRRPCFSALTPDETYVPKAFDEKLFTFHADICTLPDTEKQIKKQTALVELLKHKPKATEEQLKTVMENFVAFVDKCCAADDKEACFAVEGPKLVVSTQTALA
Concanavalin-A (Canavalia ensiformis), sequence (P02866 whole entry, looked up): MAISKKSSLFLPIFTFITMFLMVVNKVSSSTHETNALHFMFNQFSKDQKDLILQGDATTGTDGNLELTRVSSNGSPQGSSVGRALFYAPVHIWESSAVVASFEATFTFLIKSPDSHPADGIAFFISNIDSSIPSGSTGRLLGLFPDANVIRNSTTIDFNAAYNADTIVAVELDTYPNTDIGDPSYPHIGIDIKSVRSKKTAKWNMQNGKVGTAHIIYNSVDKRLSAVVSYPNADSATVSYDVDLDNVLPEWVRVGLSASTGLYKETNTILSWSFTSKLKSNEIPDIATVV
Focal adhesion kinase 1 (Homo sapiens), sequence (Q05397 whole entry, looked up): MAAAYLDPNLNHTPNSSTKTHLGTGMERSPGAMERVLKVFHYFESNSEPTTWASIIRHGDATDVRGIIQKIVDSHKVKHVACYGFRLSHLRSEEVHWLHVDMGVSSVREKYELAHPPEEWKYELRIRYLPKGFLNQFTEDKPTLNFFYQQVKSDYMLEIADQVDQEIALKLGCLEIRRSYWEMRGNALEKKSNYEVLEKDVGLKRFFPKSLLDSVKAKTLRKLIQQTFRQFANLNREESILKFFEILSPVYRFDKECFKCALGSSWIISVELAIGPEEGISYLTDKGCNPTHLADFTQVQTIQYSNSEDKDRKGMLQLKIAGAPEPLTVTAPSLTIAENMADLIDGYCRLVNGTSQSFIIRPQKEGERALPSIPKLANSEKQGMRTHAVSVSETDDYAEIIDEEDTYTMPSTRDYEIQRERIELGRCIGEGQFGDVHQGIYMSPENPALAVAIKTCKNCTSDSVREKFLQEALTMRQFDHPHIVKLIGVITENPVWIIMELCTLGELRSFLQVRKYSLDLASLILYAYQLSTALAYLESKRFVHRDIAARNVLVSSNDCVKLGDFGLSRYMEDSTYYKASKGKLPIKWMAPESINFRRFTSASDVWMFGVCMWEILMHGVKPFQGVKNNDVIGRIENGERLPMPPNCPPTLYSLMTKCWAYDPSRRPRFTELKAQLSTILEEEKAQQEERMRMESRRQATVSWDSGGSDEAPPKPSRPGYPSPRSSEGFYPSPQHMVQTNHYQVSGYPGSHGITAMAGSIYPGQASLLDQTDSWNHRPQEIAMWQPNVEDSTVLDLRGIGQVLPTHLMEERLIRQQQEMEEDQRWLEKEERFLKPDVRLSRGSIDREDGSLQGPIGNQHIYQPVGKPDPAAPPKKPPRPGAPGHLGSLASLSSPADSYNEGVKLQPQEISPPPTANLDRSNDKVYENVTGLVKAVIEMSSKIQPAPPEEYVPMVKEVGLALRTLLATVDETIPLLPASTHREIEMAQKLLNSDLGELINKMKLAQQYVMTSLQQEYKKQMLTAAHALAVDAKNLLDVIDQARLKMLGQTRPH
Fibroblast growth factor 2 (Homo sapiens), sequence (P09038 whole entry, looked up): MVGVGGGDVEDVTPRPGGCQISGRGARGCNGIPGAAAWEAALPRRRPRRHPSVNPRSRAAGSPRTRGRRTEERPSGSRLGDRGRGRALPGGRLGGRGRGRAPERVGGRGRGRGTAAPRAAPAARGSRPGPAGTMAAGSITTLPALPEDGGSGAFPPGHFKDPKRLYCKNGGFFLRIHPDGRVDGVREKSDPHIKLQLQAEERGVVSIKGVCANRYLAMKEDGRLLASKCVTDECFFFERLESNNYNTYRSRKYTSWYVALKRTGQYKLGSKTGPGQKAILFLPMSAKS
Follistatin (Homo sapiens), sequence (P19883 whole entry, looked up): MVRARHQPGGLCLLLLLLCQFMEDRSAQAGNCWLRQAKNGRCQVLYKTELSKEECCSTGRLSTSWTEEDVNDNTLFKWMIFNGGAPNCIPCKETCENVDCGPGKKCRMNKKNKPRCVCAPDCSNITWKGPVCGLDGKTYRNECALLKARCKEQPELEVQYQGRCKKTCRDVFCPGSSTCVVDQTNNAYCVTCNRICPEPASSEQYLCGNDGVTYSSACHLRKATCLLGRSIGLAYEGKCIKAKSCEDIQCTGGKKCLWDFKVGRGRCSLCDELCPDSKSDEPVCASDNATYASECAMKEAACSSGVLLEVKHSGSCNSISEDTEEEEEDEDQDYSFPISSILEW

With `NC(=O)NCC#Cc1ccc2c(c1)[C@]1(C(=O)N2)[C@H](c2ccccc2OCCO)N2[C@H](c3ccccc3)[C@H](c3ccccc3)OC(=O)[C@H]2[C@@H]1C(=O)Nc1nc2ccccc2s1`, the composite z-score was 0.403 in assay [1]; 0.288 in [3]; -0.123 in assay [4]; 0.237 in [5]; 1.63 in [6]; 0.0159 in assay [7]. Also, the composite z-score in assay [8] is 1.07; in assay [9], -0.287; in assay [10] it was 0.748; in assay [11], 0.111; in assay [12], 0.844; in [13] it was 0.346. For the same compound, the composite z-score in assay [14] stood at 0.613; in assay [15] it was 0.759; in assay [16], 0.244; in [18], 0.373; in [19], 0.89. Moreover, the composite Z-score in assay [2] is 0.105 (inactive). Moreover, the z-score in [17] was -2.13; in assay [20], 0.302 (inactive).

Consider `COC(=O)C(CC#Cc1ccc2c(c1)[C@]1(C(=O)N2)[C@H](c2ccc(OCCO)cc2)N2[C@H](c3ccccc3)[C@H](c3ccccc3)OC(=O)[C@H]2[C@@H]1C(=O)Nc1nc2ccccc2s1)C(=O)OC`, for which the composite z-score in assay [1] was 0.959; in assay [3] it was 0.0038; in assay [4], -0.183; in assay [5] it was 0.546; in [6], 2.4; in assay [7], -0.065. The composite z-score in [8] was determined as 1.31; in assay [9] it was 0.326; in [10], 1.16; in assay [11], 1.6; in assay [12], 1.23; in assay [13] it was 0.633. The composite z-score in assay [14] was 0.998; in [15], 0.989; in [16], 0.408; in assay [18], 0.417; in assay [19], 0.638. For the same compound, in assay [2], the composite Z-score was -0.0045 (inactive). The z-score in assay [17] was -2.05; in assay [20], -0.877 (inactive).

For the compound `COCCOC(=O)N1C(=O)[C@@]2(c3cc(C#CC4(O)CCCCCC4)ccc31)[C@H](c1ccc(OCCO)cc1)N1[C@H](c3ccccc3)[C@H](c3ccccc3)OC(=O)[C@H]1[C@@H]2C(=O)N1CCN(c2ncccn2)CC1`, the composite z-score was 0.716 in [1]; 0.0026 in assay [3]; -0.146 in [4]; 0.497 in assay [5]; 1.46 in assay [6]; -0.163 in [7]. The composite z-score in [8] amounted to 1.3; in [9], 0.34; in assay [10], 1.13; in assay [11] it was 1.39; in [12], 1.21; in [13], 0.333. Also, the composite z-score worked out at 0.956 in assay [14]; 1.03 in assay [15]; 0.758 in assay [16]; 0.651 in [18]; 0.458 in assay [19]. The composite Z-score in [2] is -0.232 (inactive). The z-score is -1.1 in [17] and -0.606 (inactive) in assay [20].

As for `COC(=O)[C@@]1(Cc2ccc(OC)cc2)[C@H]2c3cc(C(=O)N(C)C)n(C)c3C[C@H]2CN1C(=O)c1ccccc1`, the composite z-score in assay [1] was 1.03; in assay [3] it was 0.839; in assay [4], 0.284; in assay [5] it was 0.76; in [6], 3.16; in [7], 0.0675. Also, the composite z-score in assay [8] was 1.31; in assay [9], -0.1; in [10], 1.15; in assay [11], 0.392; in assay [12], 1.27; in [13], 0.698. In addition, the composite z-score was 0.97 in assay [14]; 1.22 in assay [15]; 0.0022 in [16]; 0.146 in [18]; 1.11 in [19]. Besides, the composite Z-score in assay [2] was 0.0517 (inactive). The results for the z-score in assay [17] and in assay [20] were 1.05 and 1.82 (inactive), respectively.

Take `CCOC(=O)C[C@H]1[C@H](OC(=O)c2ccc(C(=O)c3ccccc3)cc2)[C@@H](NC(=O)CC(C)C)c2cc(OCCCO)ccc2N1C(=O)c1ccc2ccccc2n1`: the composite z-score was 0.577 in assay [1]; 0.206 in assay [3]; -0.114 in [4]; 0.232 in [5]; 1.21 in assay [6]; 0.323 in assay [7]. The composite z-score in assay [8] was found to be 1.29; in [9], 0.448; in [10], 1.12; in [11] it was 1.35; in assay [12] it was 1.21; in assay [13] it was 0.0174. The composite z-score worked out at 0.989 in [14]; 1.15 in [15]; 0.94 in assay [16]; 1.36 in assay [18]; 0.61 in assay [19]. For the same compound, the composite Z-score in [2] is -0.86 (inactive). In addition, the z-score in [17] was 1.78; in [20], 0.103 (inactive).
